From PubChem BioAssay AID524 (The Scripps Research Institute Molecular Screening Center, 2006)
The whole screen tested about 65,000 compounds, of which about 95 (0.1%) were called active. This is one part of a sample in which actives are shown more often than they occur.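 The calls were made as follows: active = inhibition above the screen-wide mean inhibition plus 3 SD (cut at about 21% in these data); inactive = the rest.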

Molecular target: cAMP-dependent protein kinase catalytic subunit alpha (Homo sapiens) (UniProt P17612)
Test: PKA catalytic subunit kinase inhibition – biochemical, ATP-depletion luminescence, Kemptide substrate, primary screen (AID 524)
Conditions: PKA Kemptide phosphorylation, Kinase-Glo ATP luminescence; at 6 µM; stronger effect = higher value

inhibition, inactive:
CCc1cccc2c3c([nH]c12)C(CC)(CC(=O)O)OCC3 (stereo not given) -6.8%
CN(Cc1ccccc1)c1nc2c(c(=O)[nH]c(=O)n2C)n1CCSc1nc2ccccc2[nH]1 2.7%
Cc1ccn2cc(C(=O)NC3CCN(Cc4ccccc4)CC3)nc2c1 4.5%
O=C1NC(c2cc3c(cc2Cl)OCO3)Oc2ccccc21 (stereo not given) -12.4%
Cn1c(=NC(=O)CSCC(=O)N2CCOCC2)sc2ccccc21 7.1%
CCN(c1ccccc1)S(=O)(=O)c1ccc(N)cc1 9%
O/N=C(\c1ccc2c(c1)OCCO2)C1CCCCC1 -0.4%
CCCCCN(C(=O)NC(=O)Nc1ccccc1OC)S(C)(=O)=O 8.1%
O=C(NCCC1=CCCCC1)C1CCN(Cc2cnn(-c3ccccc3)c2-n2cccc2)CC1 6.6%
CCc1cc(Br)ccc1NC(=O)C1CCCO1 (stereo not given) 12.3%
CCCc1nc2ccccc2c(=O)n1NC(=O)c1c(O)c2ccccc2[nH]c1=O 7.9%
C=CCNC(=O)C12CC3CC(C1)CC(C(=O)NCC=C)(C3)C2 -3.4%
Cc1cc(C(=O)OCC(=O)NCc2ccco2)c(C)n1-c1ccccc1 0.4%
O=S(=O)(Nc1nccs1)c1ccc2c(c1)OCCO2 6.4%
O=c1c2ccccc2[nH]c(=S)n1CCN1CCC(=C(c2ccc(F)cc2)c2ccc(F)cc2)CC1 -4.7%
O=P(c1cccs1)(c1cccs1)c1cccs1 3.3%
c1ccc(CCn2nnnc2CN2CCN(C3CCCC3)CC2)cc1 -3.2%
CC(=O)c1cc2c(cc1N)OCO2 1.2%
CC1(C)C2CCC1(C)C(OC(=O)CCn1ccnc1)C2 (stereo not given) 7.3%
COc1ccc(C)c2sc(=NC(=O)c3ccc(C#N)cc3)n(C)c12 3.2%
O=C(Cc1cccs1)N1CCCC(c2nc(-c3ccc(S(=O)(=O)N4CCCC4)cc3)no2)C1 (stereo not given) 8.4%
COc1cc2[nH]c(=S)n(Cc3ccc(C)o3)c(=O)c2cc1OC 1.2%
C/C(=C\C(=O)c1ccc(Br)cc1)N1CCCCC1 0.7%
COc1ccc2c(c1)OC(O)(C(F)(F)C(F)F)CC2=O (stereo not given) 4.1%
CCCc1cc(=O)n2[nH]c(SCc3ccccc3)nc2n1 5.4%
CCN1CCN(c2ncnc3c2oc2nc(C)c4c(c23)CC(C)(C)OC4)CC1 0.2%
COc1ccc(CCN=C2SCC(=O)N2C)cc1OC 5.5%
Cc1nc2ccc(S(=O)(=O)NCC(=O)NCCN3CCCCC3C)cc2s1 (stereo not given) -5.1%
CCOc1ccc(NC(=O)CSc2nc3c(c(=O)n2-c2ccccc2OC)SCC3)cc1 -2.3%
O=C(Nc1cnccn1)c1cccnc1 9%
CCn1ncc(C2=NOC(C(=O)N3CCN(c4ccccc4)CC3)C2)c1C (stereo not given) 11.5%
CCN(Cc1ccncc1)C(=O)c1cccc(S(=O)(=O)N2CCOCC2)c1 -8.8%
Cn1c(=O)c(C(=O)Nc2ncccn2)c(O)c2ccccc21 -3.8%
CC(C)Cc1ccc(S(=O)(=O)N2CCN(C(=O)c3ccco3)CC2)cc1 7%
CCOc1ccc(NC(=O)N(CCC(C)C)C(C)c2ccco2)cc1 (stereo not given) 4.9%
COc1ccc2c(CC(=O)Nc3nnc(C4CC4)s3)coc2c1 10.2%
COCCNC(=S)c1ccc(OC)cc1 5.8%
CCOC(=O)C1=C(C)NC(=O)N(C(C)=O)C1c1ccc(Cl)cc1 (stereo not given) 9.6%
CC1=NC2(CCCc3c2no[n+]3[O-])N(O)C1(C)C (stereo not given) -8%
CCOc1ccccc1Nc1nnc(SCc2ccc(C(=O)OC)o2)s1 4.4%
NC(=O)CCCC1=NS(=O)(=O)c2ccccc2N1 5.7%
CC(=O)Nc1cc2ccc(OC(C)=O)cc2oc1=O 5.7%
CC(=O)Cc1nsc(NC(=O)c2ccc(COc3ccc(C)cc3)o2)n1 11.4%
Cc1ccc2c(c1)C(O)(CC(=O)c1cccnc1)C(=O)N2 (stereo not given) 6%
CN1C(=O)c2ccccc2C(C(=O)NCCCN2CCCC2)C1c1c[nH]c2ccccc12 (stereo not given) 2.4%
O=C(Nc1cccnc1)c1noc2c1CCCCC2 -2.8%
CCCCCCn1c(SCC(=O)c2ccccc2)nc2c1c(=O)[nH]c(=O)n2C 7.8%
COc1ccc(C(c2nnnn2Cc2cccs2)N2CCN(c3ccccc3)CC2)cc1OC (stereo not given) 7.6%
CN(CC(=O)NC1CCCCC1)S(=O)(=O)c1ccc(Br)s1 4%
COc1cc(Cl)c(S(=O)(=O)n2cnc(C)c2)cc1Cl 4.9%
COc1ccc(OC)c2[nH]c(=O)c(CCNC(=O)C(C)(C)C)cc12 2.9%
COc1cccc(-n2cc(C(=O)O)c3ccccc3c2=O)c1 12.3%
Cc1ccc(C)c(NC(=O)CSc2nnc(Cc3cccn3C)n2-c2ccc(F)cc2)c1 7.2%
Cn1c(=O)[nH]c(=O)c2c1nc(CN1CCN(c3ccccc3F)CC1)n2CCc1ccccc1 1.4%
O=C(CSc1nnc(-c2ccccn2)n1-c1ccccc1)Nc1ccc2c(c1)OCO2 5.1%
CCCCn1c(SCC(=O)N2CCC(C(=O)OCC)CC2)nc2cc(S(N)(=O)=O)ccc21 2.4%
O=C(CSc1nc2ncccc2[nH]1)Nc1ccc2c(c1)OCCO2 -9.5%
COc1ccc(NC(=O)c2c(C)oc3c2CCCC3)cc1 4.6%
CC(=O)Nc1cccc(NC(=O)c2c(-c3ccccc3)noc2C)c1 -5.3%
Cc1cccc(-n2c(Cc3cc(=O)[nH]c(=O)[nH]3)nnc2SC(C)C)c1 -8.8%
CC1(C)Cc2cccc(OCC(=O)Nc3nccs3)c2O1 9.4%
Cc1ccccc1-n1nnc2c(=O)oc3ccccc3c21 7.5%
Cn1c(SCC(=O)Nc2cccc(NC(=O)c3cccs3)c2)nnc1-c1ccncc1 12.7%
COc1ccc(OC)c2sc(NC(=O)C3COc4ccccc4O3)nc12 (stereo not given) 5.1%
c1ccc(-c2oc3ncnc(N4CCOCC4)c3c2-c2ccccc2)cc1 7.5%
O=C(Cn1nnc(-c2ccc(CN3CCOCC3)cc2)n1)NC1CCCCC1 10.1%
CN(C(=O)c1ccno1)c1nnc(-c2cccnc2)s1 2.6%
COC(=O)c1nc(NC(=O)c2ccc(Cl)cc2)n[nH]1 5%
COc1cc(C2C3C(=O)N(c4ccccc4)C(=O)C3ON2c2ccccc2)ccc1O (stereo not given) 4.7%
Cc1cc(NC(=O)c2cccc(N3C(=O)CCC3=O)c2)no1 -4%
N#Cc1nc(COc2ccc(Cl)cc2)oc1N1CCCC1 -3%
CC(=O)Nc1ccc(S(=O)(=O)NCCc2ccccc2)cc1 2.1%
COc1ccc(N=Cc2c(O)[nH]c3ccccc23)cc1OC 9.6%
CCOC(=O)c1sc(NC(=O)CSc2nnc(-c3ccco3)o2)c(C(=O)OCC)c1C -4.6%
CCCOc1ccc(Cn2c(O)cc(=O)[nH]c2=O)cc1 7.5%
CN(C)S(=O)(=O)c1ccc(Oc2ccc(S(=O)(=O)N(C)C)cc2)cc1 9%
CCOC(=O)C1CCN(C(=O)Cn2cc(C#N)c3ccccc32)CC1 4.3%
O=c1c2ccccc2nnn1CSc1nc2sc3c(c2c(=O)n1CC1CCCO1)CCC3 (stereo not given) 6.1%
CC(NC(=O)c1ccc(Cl)cc1)C(=O)N1CCCCC1 (stereo not given) 8.7%
Fc1ccccc1OCCCCn1cncn1 2.8%
O=C(NCc1ccc2c(c1)OCO2)c1cc2c(s1)CS(=O)(=O)C2 5.5%
O=C(Oc1ccccc1)c1ccc2nccnc2c1 18.8%
COc1ccc2[nH]c(=O)c(CN(Cc3nnnn3CCc3ccccc3)CC3CCCO3)cc2c1 (stereo not given) -2.5%
Cc1cccc(CC(=O)Nc2c3c(nn2-c2cccc(Cl)c2)CS(=O)C3)c1 (stereo not given) 9.5%
Cc1cc(C)c2nc(SCCC#N)nc(C)c2c1 5.1%
Cc1ccc(S(=O)(=O)N2CCC(C(=O)N[C@@H](C)C(=O)NCc3ccccc3)CC2)cc1 1.2%
CCOc1cc(/C=N/n2cnnc2)c(Br)cc1O 6.7%
COc1cc2[nH]c(=S)n(CCN3CCCCC3C)c(=O)c2cc1OC (stereo not given) -5%
CCOC(=O)C1CCN(C(=O)C2CCN(S(=O)(=O)CC)CC2)CC1 0.3%
CCOc1ccc(C(=O)Nc2cc(OC)ccc2OC)cc1 -1.4%
Cc1ccc(-c2nc(COC(=O)c3c(C)noc3C)cs2)cc1 0.5%
CCOC(=O)C(CC)Sc1ncnc2c1nnn2-c1ccc(F)cc1 (stereo not given) 11.3%
CCOC(=O)c1c(NC(=O)CSc2nnc(C)c(=O)[nH]2)sc2c1CCC2 0.8%
CC(=O)NC1CC2CCCC(C1)N2CC(=O)Nc1ccccc1 (stereo not given) 6%
CCOCC(=O)Nc1cc(OC)c(Cl)cc1OC 5.6%
COc1ccc2[nH]c(=O)c(CN(CC3CCCO3)C(=O)Nc3ccccc3)cc2c1 (stereo not given) -4.5%
COc1cccc(N2CC(C(=O)Nc3c(C)cccc3C)CC2=O)c1 (stereo not given) 4.7%
CC(=O)Nc1ccc(-c2cn3cccnc3n2)cc1 3.9%
COc1cccc(Nc2nnc(SCC(=O)N3CC(C)OC(C)C3)s2)c1 (stereo not given) 6%
Cc1ccc(S(=O)(=O)N2CCN(Cc3cccc(C)c3O)CC2)cc1 6.3%
